# In PubChem BioAssay AID493191 (Broad Institute, 2011):
# Hit rate of the full screen: of about 1,300 compounds, about 330 (25%) were called active. These entries were drawn from the full list. Entries with a potency or affinity are not part of this list. A number with no mark means an inactive call. No rule for the calls is given here.
# Test: MALME3 melanoma cell viability loss, dose response, orthogonal assay for MITF inhibitor project, CellTiter-Glo, cherry-picked (AID 493191)
# Settings: CellTiter-Glo luminescence, 24 h; series mostly up to 35 µM; activity change, negative = inhibition: at the top concentration
row,SMILES,"activity change, negative = inhibition"
1,O=C1CN(c2ccccc2)C(=S)N1C(=O)c1ccc(Br)cc1,1.54%
2,COc1ccc(NC(=O)c2cc(F)cc(F)c2)cc1Cl,4.16%
3,CN(C)c1ccc(NC(=O)Nc2ccc3c(c2)nnn3C)cc1,4.8%
4,O=[N+]([O-])/C=C\c1ccc(N2CCOCC2)cc1,-43.3%
5,COc1ccc(C(NC(C)=O)c2ccc3cccnc3c2O)c(OC)c1 (configuration not stated),-12.3%
6,CCOC(=O)c1ccc2nc(C)c(CCC(C)=O)c(Cl)c2c1,2.96%
7,COc1ccc(C(=O)Nc2ccc(C)cn2)c(OC)c1,-12.9%
8,CC(C)N1C(=O)S/C(=C\c2ccc(-c3ccc(Cl)c(C(=O)O)c3)o2)C1=O,-3.04%
9,COC(=O)c1ccc(COc2ccc3c(c2)CCC3)o1,8.31%
10,CN=c1scc(-c2ccccc2F)n1/N=C/c1ccc[nH]1,-34.7%
11,O=C(/C=C/c1ccc2c(c1)OCO2)N1CCCCC1,-4.57%
12,CCCC(=O)NC(c1ccc(OC)c(OC)c1)c1cc(Cl)c2cccnc2c1O (configuration not stated),-18%
13,CCC(=O)NC(c1ccccc1OC)c1ccc2cccnc2c1O (configuration not stated),-33.2%
14,COc1cnc(-c2ccccn2)nc1NC(C)C,-17.5%
15,CCNC(=O)CC1C(=O)N(c2ccc(F)cc2)C(=O)N1CCc1ccc(OC)cc1 (configuration not stated),5.54%
16,COc1ccc(C(=O)C(CN2CCOCC2)c2ccccc2)cc1 (configuration not stated),1.65%
17,COc1ccc(C(=O)C(CN2CCCC2)c2ccccc2)cc1 (configuration not stated),-17.8%
18,COc1ccc(C(=O)CCNc2ccc(F)cc2)cc1,-6.85%
19,c1ccc(-n2ncc3c(NCc4cccs4)ncnc32)cc1,-1.69%

row,SMILES,"activity change, negative = inhibition"
1,CC(C)(C)c1ccc(C(=O)Nc2sc3c(c2C(=O)O)CCC3)cc1,4.71%
2,Cc1cc(C)c2c(N)c(C(=O)Nc3ncc(C)s3)sc2n1,-25.4%
3,O=C(CC(=O)c1ccccc1)Nc1ccccc1,4.25%
4,O=C(CNC(=O)c1ccc(Br)cc1)c1ccccc1,6.33%
5,C/C(=N/N=C(/C)c1cccs1)c1cccs1,-2.97%
6,CCC[n+]1c(C)sc2c3c(ccc21)CCCC3,-45%
7,Cn1cc([N+](=O)[O-])c(C(=O)Nc2cc(Oc3ccccc3)cc([N+](=O)[O-])c2)n1,-58.6%
8,Cc1nc2cc(NC(=O)Nc3cccc([N+](=O)[O-])c3)ccc2n1C,3.83%
9,Cc1cc(C)c2c(N)c(C(=O)N/N=C/c3cccnc3)sc2n1,4.39%
10,O=C(O)C1CCN(C(=O)OCc2ccccc2)CC1,2.88%
11,CC1CC(C)CN(C(=O)/C=C/c2ccc([N+](=O)[O-])s2)C1 (configuration not stated),-44.7%
12,O=C(/C=C/c1ccc([N+](=O)[O-])s1)N1CCCC1,-43.5%
13,O=C(/C=C/c1ccccc1)Nc1cccc(C(=O)O)c1,-3.9%
14,Cc1ccc(NC(=O)/C=C/c2ccc([N+](=O)[O-])s2)c(C)c1,-33.7%
15,CC(C)N=c1c([N+](=O)[O-])nn(C)n1O,2.73%
16,OCC1OC(n2cnc3c(NCc4ccco4)ncnc32)C(O)C1O (configuration not stated),-21.7%
17,CC(Oc1ccc(F)cc1)C(=O)Nc1nc(-c2ccccn2)cs1 (configuration not stated),-6.21%
18,CCC(=O)NCCc1nc2cc(NC(=O)c3cccc([N+](=O)[O-])c3)ccc2n1C,7.29%
19,CCN1CCc2c(sc(NC(=O)c3ccc(S(=O)(=O)N4CCCCCC4)cc3)c2C(=O)NC)C1,1.75%

row,SMILES,"activity change, negative = inhibition"
1,O=C(Nc1ccc(F)c(Cl)c1)c1ccc2c(c1)OCO2,3.21%
2,O=C(Cn1cnc2ccccc2c1=O)Nc1ccc2c(c1)OCCO2,12.2%
3,COc1ccc(NS(=O)(=O)c2cc(NC(=O)CNC(=O)c3cccc(OC)c3)ccc2C)cc1,25.5%
4,Cc1cc(C)n(-c2ccc(C(=O)Nc3ccc(C)c(S(=O)(=O)N4CCOCC4)c3)cc2)n1,-3.78%
5,O=C(N/N=C\c1cc(Cl)ccc1O)c1ccc(S(=O)(=O)N2CCCCC2)cc1,-27.4%
6,O=C(Nc1ccccc1F)C(=O)Nc1cccc2ccccc12,-0.168%
7,Cc1ccc2oc(C(Cl)(Cl)Cl)cc(=O)c2c1,-14.9%
8,O=C(CSc1nnnn1-c1ccc(O)cc1)Nc1cccc(S(=O)(=O)N2CCCC2)c1,-6.31%
9,O=C(CCl)Nc1cccc(S(=O)(=O)NC2=NCCCCC2)c1,-33%
10,CC1CCN(c2nc3ccc(C(=O)O)cc3s2)CC1,-11.3%
11,COc1cccc(N2CCN(C(=O)c3ccc(CS(=O)c4ccccc4Cl)o3)CC2)c1 (configuration not stated),0.783%
12,COc1ccc(C(=O)Nc2nc3ccc(OC)cc3s2)cc1,2.29%
13,O=C(c1ccc(F)cc1)N1CCC(c2ccccc2)C1 (configuration not stated),6.87%
14,CC(C)c1nnc(NC(=O)CCC2CCCCC2)s1,-0.152%
15,COc1ccc2oc(=O)c(C(=O)Nc3ccccc3C)cc2c1,-4.46%
16,c1ccc(OCc2nn3c(-c4ccccn4)nnc3s2)cc1,4.41%
17,COc1ccc(-c2c[n+](CC(=O)OC3CC(C)CCC3C(C)C)c3n2CCC3)cc1 (configuration not stated),-48.5%
18,Cc1ccc(-c2c[n+](Cc3ccc(Cl)cc3)c3n2CCC3)cc1,-11.4%
19,COc1ccc(N/N=C/c2c(C(=O)O)ccc3ccccc23)cc1,-11.4%
